Tested on: RIOK2
Conditions: concentration: 1 μM,replicates: in singlicate; n = 1
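Also: KINOMEscan kinase panel screen.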

Structure (SMILES)	%Inh [%]
CC(C)c1nc(-c2cccc(NS(=O)(=O)c3ccccc3)c2)c(-c2ccnc(Nc3ccc4c(c3)CN(C)CC4)n2)s1 [GSK1649598]	0
C[C@@H](Oc1cc(-n2cnc3cc(-c4cnn(C)c4)ccc32)sc1C(N)=O)c1ccccc1Cl [GSK580432]	25
CCn1c(-c2nonc2N)nc2cncc(CNC3CCNCC3)c21.Cl [SB-747651]	0
CN1CCN(CCCNc2nccc(-c3c(-c4ccc(F)cc4)nn4cc(C(N)=O)ccc34)n2)CC1 [GW622475]	27
Cc1ccc(C(=O)Nc2ccc(Oc3ccc4nc(NC(=O)C5CC5)cn4c3)c(F)c2)c(=O)n1-c1ccccc1	0
CC(=O)Nc1ccc(-c2cc3ncnc(SCC(=O)O)c3s2)cc1	0
Cn1ccc2ncnc(Oc3ccc(NC(=O)Nc4ccnc(C(F)(F)F)c4)c(Cl)c3)c21	19
NC(=O)c1ccc(-c2cc3ncnc(SCC(=O)O)c3s2)cc1	0
CN(c1ccc2c(c1)nc(NCc1ccc(F)cc1)n2C)c1ccnc(Nc2ccc(CS(C)(=O)=O)cc2)n1.Cl [GW813244]	21
FC(F)(F)c1cc(Br)cc(Nc2nccc(-c3cnn4ncccc34)n2)c1 [GW810578]	82
Cn1ccc2ncnc(Oc3ccc(NC(=O)Nc4cccc(C(F)(F)F)c4)c(F)c3)c21	0
CCCC(=O)Nc1n[nH]c2ncccc12 [SB-601436]	0
CN(c1ccccc1CNc1nc(Nc2ccc3c(c2)CC(=O)N3)ncc1C(F)(F)F)S(C)(=O)=O	0
